# Test results: PubChem BioAssay (EPA / NIEHS)
# Inconclusive results are not listed. More than one record can exist for a structure, and the calls need not agree. Activity calls are given as the source filed them. How the source made its calls: active means hit-call score of the fitted dose curve at least 0.9, where 1 is the maximum; inconclusive means response in the unintended direction; inactive means score below 0.9.
# What was measured:
# [1] = target: human Phosphodiesterase 10 (PDE10), PDE10A (gene 10846) (UniProt Q9Y233); test: NVS_ENZ_hPDE10: NovaScreen (NVS) Enzymatic Assay for human Phosphodiesterase 10 (PDE10) (AID 2283195)
# In short: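 Fluorescence readout after mobility-shift separation of substrate and product, 1 h reaction with recombinant human enzyme. Single-concentration duplicates at 25 uM, then concentration-response up to 50 uM for chemicals reaching threshold; DMSO baseline.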
# [2] = target: human Phosphodiesterase 4A1 (PDE4A1), PDE4A (gene 5141) (UniProt P27815); test: NVS_ENZ_hPDE4A1: NovaScreen (NVS) Enzymatic Assay for human Phosphodiesterase 4A1 (PDE4A1) (AID 2283191)
# In short: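 Fluorescent substrate turnover by recombinant PDE4A1 read after 1 h by mobility-shift separation. Primary duplicate screen at 25 uM; hits retested in concentration series with a 50 uM maximum, relative to DMSO.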
# [3] = target: human Phosphodiesterase 5 (PDE5), PDE5A (gene 8654) (UniProt O76074); test: NVS_ENZ_hPDE5: NovaScreen (NVS) Enzymatic Assay for human Phosphodiesterase 5 (PDE5) (AID 2283194)
# In short: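 Screening began in duplicate at 25 uM, with actives taken into concentration-response. Enzyme activity of recombinant PDE5 toward its substrate was measured at 1 h by fluorescence mobility-shift detection, relative to DMSO controls.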
# [4] = target: human c-Jun N-terminal Kinases (JNK2), MAPK9 (gene 5601) (UniProt P45984); test: NVS_ENZ_hJNK2: NovaScreen (NVS) Enzymatic Assay for human c-Jun N-terminal Kinases (JNK2) (AID 2283171)
# In short: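 Chemicals first tested in duplicate at 25 uM, then in singleton concentration series up to 50 uM, against extracted JNK2 enzyme. Activity loss read by fluorescence with mobility-shift separation 1 h post-dose; DMSO baseline.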
# [5] = target: Mitogen-activated protein kinase 3 (Homo sapiens) (UniProt P27361); test: NVS_ENZ_hMAPK3: NovaScreen (NVS) Enzymatic Assay for human Mitogen-Activated Protein Kinase 3 (MAPK 3) (AID 2283177)
# In short: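 Chemicals were first tested in duplicate at 25 uM, with hits re-run as concentration series (max 50 uM). Recombinant enzyme activity, measured 1 h post-dose in a cell-free format, was read by fluorescence/mobility shift relative to DMSO.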
# [6] = target: human MAP Kinase-Activated Protein Kinase 2 (MAPKAPK2), MAPKAPK2 (gene 9261) (UniProt P49137); test: NVS_ENZ_hMAPKAPK2: NovaScreen (NVS) Enzymatic Assay for human MAP Kinase-Activated Protein Kinase 2 (MAPKAPK2) (AID 2283178)
# In short: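 Chemicals screened in duplicate at 25 uM, then to 50 uM top concentration in concentration-response, against recombinant human MAPKAPK2; substrate conversion read 1 hr post-dosing by fluorescence after electrophoretic mobility-shift separation, loss-of-signal relative to DMSO.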
# [7] = target: human Matrix Metalloproteinase-3 (MMP3), MMP3 (gene 4314) (UniProt P08254); test: NVS_ENZ_hMMP3: NovaScreen (NVS) Enzymatic Assay for human Matrix Metalloproteinase-3 (MMP3) (AID 2283185)
# In short: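 Fluorescent substrate turnover by recombinant MMP3 read after 1 h, signal loss scored against DMSO. Compounds first run in duplicate at 25 uM single dose, then actives confirmed by concentration series.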
# [8] = target: human Mitogen- and Stress-activated Protein Kinase-1 (Msk1), RPS6KA5 (gene 9252) (UniProt O75582); test: NVS_ENZ_hMsk1: NovaScreen (NVS) Enzymatic Assay for human Mitogen- and Stress-activated Protein Kinase-1 (Msk1) (AID 2283187)
# In short: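 Chemicals first run in duplicate at 25 uM, with actives followed up in singleton concentration series to 50 uM maximum. Enzyme activity came from substrate/product mobility-shift separation with fluorescence detection after 1 h incubation of the recombinant protein.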
# [9] = target: cAMP-dependent protein kinase catalytic subunit alpha (Homo sapiens) (UniProt P17612); test: NVS_ENZ_hPKA: NovaScreen (NVS) Enzymatic Assay for human Protein Kinase A (PKA) (AID 2283192)
# In short: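 Cell-free kinase activity read by fluorescence after mobility-shift separation of substrate and product, 1 h post-dosing. Single-concentration duplicate screen (25 uM) preceded singleton concentration series (top 50 uM); loss of signal versus DMSO.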
# [10] = target: human Phosphoinositide 3-kinase alpha (PI3Ka), PIK3CA (gene 5290) (UniProt P42336); test: NVS_ENZ_hPI3Ka: NovaScreen (NVS) Enzymatic Assay for human Phosphoinositide 3-kinase alpha (PI3Ka) (AID 2283196)
# In short: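 Chemicals were first screened at 25 uM in duplicate, then hits were run as concentration series up to 50 uM. Enzyme activity was measured by fluorescence after mobility-shift separation, with loss of signal relative to DMSO taken as activity.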
# [11] = target: human Protein Tyrosine Phosphatase Non-receptor Type 1 (PTPN1), PTPN1 (gene 5770) (UniProt P18031); test: NVS_ENZ_hPTPN1: NovaScreen (NVS) Enzymatic Assay for human Protein Tyrosine Phosphatase Non-receptor Type 1 (PTPN1) (AID 2283201)
# In short: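 Chemicals were first tested in duplicate at 25 uM, and those passing threshold went on to singleton concentration series topping at 50 uM. Recombinant enzyme, specific substrate, product separated by mobility shift, fluorescence read at 1.33 h; activity loss relative to DMSO.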
# [12] = target: Tyrosine-protein phosphatase non-receptor type 11 (Homo sapiens) (UniProt Q06124); test: NVS_ENZ_hPTPN11: NovaScreen (NVS) Enzymatic Assay for human Protein Tyrosine Phosphatase Non-receptor Type 11 (PTPN11) (AID 2283202)
# In short: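 Compounds first tested in duplicate at 25 uM; those reaching ~30% inhibition rerun in singleton concentration-response, top 50 uM. Phosphatase activity measured after 0.5 h by fluorescence with mobility-shift separation, relative to DMSO.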
# [13] = target: Tyrosine-protein phosphatase non-receptor type 12 (Homo sapiens) (UniProt Q05209); test: NVS_ENZ_hPTPN12: NovaScreen (NVS) Enzymatic Assay for human Protein Tyrosine Phosphatase Non-receptor Type 12 (PTPN12) (AID 2283204)
# In short: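 Single-concentration duplicates (25 uM) preceded singleton concentration-response up to 50 uM for chemicals passing threshold. Cell-free recombinant PTPN12 activity was read 1.33 h after dosing via fluorescence after mobility-shift separation; loss of signal versus DMSO.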
# [14] = target: Tyrosine-protein phosphatase non-receptor type 13 (Homo sapiens) (UniProt Q12923); test: NVS_ENZ_hPTPN13: NovaScreen (NVS) Enzymatic Assay for human Protein Tyrosine Phosphatase Non-receptor Type 13 (PTPN13) (AID 2283205)
# In short: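 Screened first at a single 25 uM in duplicate; compounds passing the threshold (e.g. 30% inhibition) were rerun in concentration series, top 50 uM. Recombinant enzyme, fluorescent substrate, mobility-shift separation, 0.5 h read. Data fitted as inhibition relative to DMSO.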
# [15] = target: Tyrosine-protein phosphatase non-receptor type 14 (Homo sapiens) (UniProt Q15678); test: NVS_ENZ_hPTPN14: NovaScreen (NVS) Enzymatic Assay for human Protein Tyrosine Phosphatase Non-receptor Type 14 (PTPN14) (AID 2283206)
# In short: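 Fluorescent substrate turnover by recombinant human PTPN14 was measured 0.5 h after compound addition, with substrate and product separated by mobility shift. Single-point screening at 25 uM, then concentration-response up to 50 uM for chemicals meeting threshold (e.g., 30% inhibition).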
# [16] = target: Serine/threonine-protein phosphatase PP1-alpha catalytic subunit (Homo sapiens) (UniProt P62136); test: NVS_ENZ_hPPP1CA: NovaScreen (NVS) Enzymatic Assay for human Protein Phosphatase 1 Aatalytic subunit Alpha (PPP1CA) (AID 2283200)
# In short: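 Chemicals were first screened in duplicate at 25 uM, and those passing threshold (e.g. 30% inhibition) were run as concentration series to 50 uM. Cell-free recombinant protein, 1.33 h read, fluorescent substrate/product mobility-shift detection, normalised to DMSO.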
# [17] = target: human Matrix Metalloproteinase-9 (MMP9), MMP9 (gene 4318) (UniProt P14780); test: NVS_ENZ_hMMP9: NovaScreen (NVS) Enzymatic Assay for human Matrix Metalloproteinase-9 (MMP9) (AID 2283190);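 further: cell-free recombinant MMP9 protease activity read by fluorescent substrate signal; active means inhibition seen as loss of fluorescence signal versus DMSO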
# In short: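 Inhibition was scored as loss of fluorescence signal against DMSO controls. The recombinant protease was exposed to chemicals for 1 hour before reading; initial testing used 25 uM in duplicate.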
# [18] = target: human Janus Kinase 2 (Jak2), JAK2 (gene 3717) (UniProt O60674); test: NVS_ENZ_hJak2: NovaScreen (NVS) Enzymatic Assay for human Janus Kinase 2 (Jak2) (AID 2283169)
# In short: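 Single-point duplicate screen at 25 uM, with hits run in concentration series to a 50 uM top dose. Substrate-product separation by mobility shift with fluorescence detection, 1 h post-dosing; DMSO baseline.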
# [19] = target: human LYN Proto-Oncogene, Src family Tyrosine Kinase (LynA), LYN (gene 4067) (UniProt P07948); test: NVS_ENZ_hLynA: NovaScreen (NVS) Enzymatic Assay for human LYN Proto-Oncogene, Src family Tyrosine Kinase (LynA) (AID 2283173)
# In short: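 Recombinant kinase with fluorescent substrate; product separated from substrate by electrophoretic mobility shift and read 1 h after dosing. Duplicate screen at 25 uM, then concentration-response up to 50 uM; activity scored as signal loss against DMSO.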
# [20] = target: Collagenase 3 (Homo sapiens) (UniProt P45452); test: NVS_ENZ_hMMP13: NovaScreen (NVS) Enzymatic Assay for human Matrix Metalloproteinase-13 (MMP13) (AID 2283182)
# In short: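 Recombinant MMP13 cleaving fluorescent substrate, cell-free, measured 1 h after dosing. Primary duplicate screen at 25 uM; actives tested in concentration-response up to 50 uM; loss of signal relative to DMSO.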
# human Phosphodiesterase 10 (PDE10), PDE10A (gene 10846), sequence (Q9Y233 whole entry, looked up): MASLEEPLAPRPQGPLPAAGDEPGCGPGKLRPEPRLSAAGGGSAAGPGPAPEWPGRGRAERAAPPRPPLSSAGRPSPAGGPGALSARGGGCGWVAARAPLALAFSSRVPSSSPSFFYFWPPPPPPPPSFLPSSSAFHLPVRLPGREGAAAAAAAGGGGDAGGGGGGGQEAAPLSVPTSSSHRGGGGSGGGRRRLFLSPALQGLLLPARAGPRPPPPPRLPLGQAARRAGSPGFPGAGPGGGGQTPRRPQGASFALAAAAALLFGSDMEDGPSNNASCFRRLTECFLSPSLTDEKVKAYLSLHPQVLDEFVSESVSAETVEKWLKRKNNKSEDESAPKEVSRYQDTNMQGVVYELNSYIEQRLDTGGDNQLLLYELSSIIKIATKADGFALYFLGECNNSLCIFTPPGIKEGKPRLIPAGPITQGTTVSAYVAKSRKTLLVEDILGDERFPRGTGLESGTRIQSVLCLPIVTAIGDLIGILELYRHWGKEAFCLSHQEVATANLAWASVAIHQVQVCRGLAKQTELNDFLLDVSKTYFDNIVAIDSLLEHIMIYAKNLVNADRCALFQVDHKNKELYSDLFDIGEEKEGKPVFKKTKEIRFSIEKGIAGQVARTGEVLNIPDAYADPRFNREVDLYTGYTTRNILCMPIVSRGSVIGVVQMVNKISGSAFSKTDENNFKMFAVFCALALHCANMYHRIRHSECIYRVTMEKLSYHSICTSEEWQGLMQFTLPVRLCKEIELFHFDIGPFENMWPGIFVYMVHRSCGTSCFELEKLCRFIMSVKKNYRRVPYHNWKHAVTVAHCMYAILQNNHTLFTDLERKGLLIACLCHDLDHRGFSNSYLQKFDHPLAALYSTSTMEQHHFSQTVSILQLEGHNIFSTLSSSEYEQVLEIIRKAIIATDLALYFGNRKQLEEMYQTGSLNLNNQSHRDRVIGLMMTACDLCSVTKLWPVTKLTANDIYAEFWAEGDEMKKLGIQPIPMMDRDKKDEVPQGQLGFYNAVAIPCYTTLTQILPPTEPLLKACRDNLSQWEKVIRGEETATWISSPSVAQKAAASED
# human Phosphoinositide 3-kinase alpha (PI3Ka), PIK3CA (gene 5290), sequence (P42336 whole entry, looked up): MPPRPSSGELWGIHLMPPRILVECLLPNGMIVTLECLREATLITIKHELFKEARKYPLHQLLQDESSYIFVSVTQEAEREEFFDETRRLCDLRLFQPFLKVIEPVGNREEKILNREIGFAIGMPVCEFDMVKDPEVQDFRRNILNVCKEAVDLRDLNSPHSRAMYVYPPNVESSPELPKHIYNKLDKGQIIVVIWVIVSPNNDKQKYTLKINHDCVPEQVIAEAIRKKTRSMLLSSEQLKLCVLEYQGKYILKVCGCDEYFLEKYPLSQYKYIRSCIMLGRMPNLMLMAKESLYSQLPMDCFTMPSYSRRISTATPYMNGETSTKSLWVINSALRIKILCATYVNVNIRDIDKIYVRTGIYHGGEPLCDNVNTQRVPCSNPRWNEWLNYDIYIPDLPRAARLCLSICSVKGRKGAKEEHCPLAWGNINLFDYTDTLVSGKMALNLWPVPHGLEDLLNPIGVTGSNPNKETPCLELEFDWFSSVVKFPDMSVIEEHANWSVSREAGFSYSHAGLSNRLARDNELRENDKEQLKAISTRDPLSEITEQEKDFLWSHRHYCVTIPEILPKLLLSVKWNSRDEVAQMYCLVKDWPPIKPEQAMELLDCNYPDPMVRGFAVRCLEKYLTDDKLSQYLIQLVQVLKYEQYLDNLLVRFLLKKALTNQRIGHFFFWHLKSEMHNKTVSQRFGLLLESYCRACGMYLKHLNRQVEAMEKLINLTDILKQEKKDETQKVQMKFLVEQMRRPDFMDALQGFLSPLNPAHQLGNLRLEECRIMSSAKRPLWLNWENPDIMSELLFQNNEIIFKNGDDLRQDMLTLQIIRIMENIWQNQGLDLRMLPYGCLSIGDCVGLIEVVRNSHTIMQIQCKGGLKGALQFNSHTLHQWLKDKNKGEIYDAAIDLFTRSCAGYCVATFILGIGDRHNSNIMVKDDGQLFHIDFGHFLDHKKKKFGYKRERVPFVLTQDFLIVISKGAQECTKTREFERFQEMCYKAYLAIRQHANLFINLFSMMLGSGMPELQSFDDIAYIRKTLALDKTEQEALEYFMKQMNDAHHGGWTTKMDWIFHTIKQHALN
# human Matrix Metalloproteinase-9 (MMP9), MMP9 (gene 4318), sequence (P14780 whole entry, looked up): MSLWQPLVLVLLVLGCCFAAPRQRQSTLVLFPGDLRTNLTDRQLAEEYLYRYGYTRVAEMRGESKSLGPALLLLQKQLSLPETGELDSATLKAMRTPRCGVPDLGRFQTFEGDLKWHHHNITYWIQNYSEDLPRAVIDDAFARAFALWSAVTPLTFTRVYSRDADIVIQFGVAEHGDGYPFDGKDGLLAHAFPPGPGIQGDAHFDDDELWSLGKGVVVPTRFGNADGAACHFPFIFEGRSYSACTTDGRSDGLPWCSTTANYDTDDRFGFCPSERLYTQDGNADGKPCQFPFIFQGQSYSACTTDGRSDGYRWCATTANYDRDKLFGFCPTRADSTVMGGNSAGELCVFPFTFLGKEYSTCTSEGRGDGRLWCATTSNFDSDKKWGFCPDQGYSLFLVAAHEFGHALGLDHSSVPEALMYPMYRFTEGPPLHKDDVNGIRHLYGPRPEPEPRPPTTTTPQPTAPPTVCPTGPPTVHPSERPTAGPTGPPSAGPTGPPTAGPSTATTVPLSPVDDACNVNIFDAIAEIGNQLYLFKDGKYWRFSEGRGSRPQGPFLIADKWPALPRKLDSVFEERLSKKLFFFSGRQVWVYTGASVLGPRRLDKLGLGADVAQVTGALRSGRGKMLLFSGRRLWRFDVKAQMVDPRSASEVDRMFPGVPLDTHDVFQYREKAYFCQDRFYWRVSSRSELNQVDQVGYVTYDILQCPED
# Mitogen-activated protein kinase 3 (Homo sapiens), sequence (P27361 whole entry, looked up): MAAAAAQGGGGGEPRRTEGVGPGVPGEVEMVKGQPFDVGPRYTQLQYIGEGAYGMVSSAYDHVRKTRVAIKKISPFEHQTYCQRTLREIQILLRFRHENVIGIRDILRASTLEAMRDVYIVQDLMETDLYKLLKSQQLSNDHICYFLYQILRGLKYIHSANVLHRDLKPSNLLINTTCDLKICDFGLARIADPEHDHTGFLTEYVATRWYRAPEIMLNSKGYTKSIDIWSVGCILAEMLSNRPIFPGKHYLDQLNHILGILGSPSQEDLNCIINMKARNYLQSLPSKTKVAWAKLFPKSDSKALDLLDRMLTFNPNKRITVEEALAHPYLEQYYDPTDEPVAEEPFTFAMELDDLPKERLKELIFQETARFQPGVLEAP
# human c-Jun N-terminal Kinases (JNK2), MAPK9 (gene 5601), sequence (P45984 whole entry, looked up): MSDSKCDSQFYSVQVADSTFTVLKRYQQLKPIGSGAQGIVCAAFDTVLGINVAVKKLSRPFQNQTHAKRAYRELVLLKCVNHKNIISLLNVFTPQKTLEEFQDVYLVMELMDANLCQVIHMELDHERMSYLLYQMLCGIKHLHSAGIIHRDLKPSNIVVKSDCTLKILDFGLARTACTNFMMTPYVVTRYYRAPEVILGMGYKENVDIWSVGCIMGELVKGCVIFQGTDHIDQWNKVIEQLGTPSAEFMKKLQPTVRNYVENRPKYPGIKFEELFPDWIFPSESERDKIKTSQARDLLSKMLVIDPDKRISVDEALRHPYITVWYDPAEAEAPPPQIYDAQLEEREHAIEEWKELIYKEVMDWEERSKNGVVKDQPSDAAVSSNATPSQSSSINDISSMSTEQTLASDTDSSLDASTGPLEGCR
# human Phosphodiesterase 4A1 (PDE4A1), PDE4A (gene 5141), sequence (P27815 whole entry, looked up): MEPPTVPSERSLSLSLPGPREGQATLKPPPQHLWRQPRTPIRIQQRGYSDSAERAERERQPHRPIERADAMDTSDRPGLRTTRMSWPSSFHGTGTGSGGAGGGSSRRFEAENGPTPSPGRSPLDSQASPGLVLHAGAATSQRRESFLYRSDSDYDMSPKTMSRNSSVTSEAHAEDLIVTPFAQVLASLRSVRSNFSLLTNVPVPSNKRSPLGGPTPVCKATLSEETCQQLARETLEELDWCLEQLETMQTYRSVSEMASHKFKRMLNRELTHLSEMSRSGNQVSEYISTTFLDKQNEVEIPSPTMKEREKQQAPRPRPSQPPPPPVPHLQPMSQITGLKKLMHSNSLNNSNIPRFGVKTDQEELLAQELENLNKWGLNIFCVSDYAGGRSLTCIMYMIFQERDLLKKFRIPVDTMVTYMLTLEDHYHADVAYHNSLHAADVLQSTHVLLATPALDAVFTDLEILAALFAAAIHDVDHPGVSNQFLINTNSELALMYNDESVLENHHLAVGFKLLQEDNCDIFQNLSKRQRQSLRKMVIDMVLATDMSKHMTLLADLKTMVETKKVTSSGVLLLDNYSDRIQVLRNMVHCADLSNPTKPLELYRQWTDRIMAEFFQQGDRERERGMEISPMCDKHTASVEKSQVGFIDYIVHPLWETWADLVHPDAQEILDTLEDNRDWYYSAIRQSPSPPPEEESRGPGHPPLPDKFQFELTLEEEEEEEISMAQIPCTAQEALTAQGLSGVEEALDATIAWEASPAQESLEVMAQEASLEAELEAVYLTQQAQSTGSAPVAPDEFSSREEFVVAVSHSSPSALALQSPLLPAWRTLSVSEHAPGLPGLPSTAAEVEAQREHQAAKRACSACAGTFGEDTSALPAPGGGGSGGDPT
# human Matrix Metalloproteinase-3 (MMP3), MMP3 (gene 4314), sequence (P08254 whole entry, looked up): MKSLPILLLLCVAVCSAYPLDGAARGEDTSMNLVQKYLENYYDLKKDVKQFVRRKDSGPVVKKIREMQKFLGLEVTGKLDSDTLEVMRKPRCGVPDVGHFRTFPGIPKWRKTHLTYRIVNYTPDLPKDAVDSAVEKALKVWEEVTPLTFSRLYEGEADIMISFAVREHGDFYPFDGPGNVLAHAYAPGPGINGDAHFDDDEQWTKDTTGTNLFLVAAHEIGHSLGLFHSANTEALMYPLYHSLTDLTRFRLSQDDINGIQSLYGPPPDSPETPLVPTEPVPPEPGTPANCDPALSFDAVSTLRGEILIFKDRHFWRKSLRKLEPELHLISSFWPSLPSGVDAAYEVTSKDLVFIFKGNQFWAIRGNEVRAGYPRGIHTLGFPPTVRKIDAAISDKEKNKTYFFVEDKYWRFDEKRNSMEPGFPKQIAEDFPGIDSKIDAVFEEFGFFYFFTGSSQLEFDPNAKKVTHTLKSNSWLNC
smiles,measurement,setting,value
CCC1CO1 (stereo not given),AC50,[1],6.67 µM (active)
CCCC=O,outcome,[1],inactive
CS(=O)(=O)c1ccc([C@@H](CC2CCCC2)C(=O)Nc2cnccn2)cc1Cl,outcome,[2],inactive
same,AC50,[3],8.2 µM (active)
CCCCCCCCCCCCOS(=O)(=O)O,AC50,[4],37.5 µM (active)
same,AC50,[5],18.1 µM (active)
same,outcome,[6],inactive
same,AC50,[7],36.7 µM (active)
same,AC50,[8],43 µM (active)
same,AC50,[2],11.8 µM (active)
same,AC50,[9],42.4 µM (active)
same,AC50,[1],25 µM (active)
same,outcome,[10],inactive
same,AC50,[11],22.7 µM (active)
same,AC50,[12],38.4 µM (active)
same,AC50,[13],11.9 µM (active)
same,AC50,[14],46.3 µM (active)
same,outcome,[15],inactive
CC(=O)Nc1ccc(O)cc1,outcome,[16],inactive
CC(=O)CC(C)C,outcome,[1],inactive
O=C1NS(=O)(=O)c2ccccc21,outcome,[9],inactive
CCN(CC)CC,outcome,[10],inactive
CCc1cccc(CC)c1NC(=O)C(=O)O,outcome,[1],inactive
CCOCCOCC,outcome,[10],inactive
CCCCC(CC)C(=O)O (stereo not given),outcome,[17],inactive
Clc1ccc(Nc2nnc(Cc3ccncc3)c3ccccc23)cc1,outcome,[1],inactive
CCCCCC(C)OC(=O)COc1ccc(Cl)c2cccnc12 (stereo not given),outcome,[3],inactive
same,outcome,[13],inactive
CCOC(OCC)C(=O)c1ccccc1,outcome,[1],inactive
CCOC(C)=O,AC50,[17],4.98 µM (active)
CCCCCCCCC(C)=O,outcome,[1],inactive
NC(=NCCCCCCN=C(N)/N=C(\N)Nc1ccc(Cl)cc1)/N=C(\N)Nc1ccc(Cl)cc1,AC50,[10],0.531 µM (active)
Cc1[nH]nc2c1N=C(c1ccccc1Cl)c1cc([N+](=O)[O-])ccc1N2,AC50,[18],0.00328 µM (active)
same,AC50,[4],35.8 µM (active)
same,AC50,[19],25 µM (active)
same,AC50,[5],25 µM (active)
same,AC50,[20],16.2 µM (active)
O=C(NCc1ncc(C(F)(F)F)cc1Cl)c1c(Cl)cccc1Cl,outcome,[1],inactive
CCCCCCCCCCCCCCCCCC[N+](C)(C)Cc1ccccc1,outcome,[17],inactive
same,outcome,[1],inactive
CC(C)C=O,outcome,[10],inactive
O=C1OC2(c3ccccc31)c1cc(I)c(O)c(I)c1Oc1c2cc(I)c(O)c1I,outcome,[1],inactive
O=C(c1ccccc1)c1ccccc1,outcome,[3],inactive
O=C(NO)c1ccccc1,AC50,[1],7.2 µM (active)
same,outcome,[1],inactive
same,outcome,[10],inactive
CCCCCCCCCCCC,outcome,[10],inactive
C=COC(=O)C(C)(C)CCCCCC,outcome,[10],inactive
CCCCCCCCCCCCCCC,outcome,[20],inactive
CCCCC(CC)C(=O)OCCOCCOCCOCCOC(=O)C(CC)CCCC (stereo not given),outcome,[10],inactive
